High-throughput results: PubChem, several laboratories
eIF4E 4G PPI: inhibitors of eIF4E and eIF4G interaction in translation initiation; inhibition, % at 21.7 µM; actives 0.37% (n = 220,000); TR-FRET eIF4E-eIF4GI(517-606) binding, 2 h; P63073+Q04637; AID 782;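 active means inhibition above about 30%, limit read from the data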
eIF4H inh: inhibitors of RNA binding by human eIF4H; inhibition, % at 35 µM; actives 0.94% (n = 290,000); AID 2012; eIF4H fluorescence polarization binding assay;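 further: calls also rest on retests at 20 µM and on dose response follow-up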
PERK inh: human PERK inhibition, primary cell-based screen. actives 0.17% (n = 220,000). inhibition, % at 5.6 µM. CHO PERK-DD fusion, SEAP luminescence translation reporter. AID 1416;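 active means inhibition above the mean inhibition of all tested compounds plus 3 SD, set separately per screening campaign, cut at about 2.9% in these data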;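 further: PERK kinase domain activated by AP20187 dimerizer at 100 nM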
PABP polyA inh: PABP-poly(A) binding inhibition; P11940; PABP-poly(A) RNA binding, fluorescence polarization; inhibition, % at 35 µM; actives 1% (n = 290,000); AID 2014;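 further: calls also rest on retests at 20 µM and on dose response follow-up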
PABP1 MLLE inh: blocks PAM2 peptide binding to the PABP1 MLLE domain. GST-MLLE / FITC-PAM2 fluorescence polarization. inhibition, % at 20 µM. actives 0.36% (n = 360,000); in the data active means inhibition above about 35%, passing the limit was not always enough
A number is an active result; - = inactive; ? = inconclusive; . = no result shown; + = active, no number; ! = not active in a repeat; [ ] = dose if it differs, or a comment. Hits are enriched below; roughly 1.6% of the tested compounds scored in any of these assays. Unless noted, how the calls were made is not given here.

SMILES	eIF4E 4G PPI	eIF4H inh	PERK inh	PABP polyA inh	PABP1 MLLE inh
COc1ccc(OC(C)C(=O)Nc2cccc(OC)c2)cc1 (stereo unspecified)	-	-	-	-	-
c1coc(-c2ccnc3nc(-n4cccc4)nn23)c1	-	94	-	+	-
CC1C2C(c3ccccc3)N(C)C(=O)N(C)C2N(C)C(=O)N1C (stereo unspecified)	-	57.2	-	55.7	-
Cc1nc2ccccc2c(=O)n1/N=C/c1ccc(O)c(O)c1O	.	90	.	87	-
CCOc1ncccc1C(=O)OCc1c(Cl)cccc1Cl	-	-	-	-	-
CCCCC(CC)Cn1c(N)c(C#N)c2nc3ccccc3nc21 (stereo unspecified)	-	68	-	64	-
c1ccc2c(c1)CCN(C1CCCCC1)C2	.	-	.	-	-
CCc1nnc(NC(=O)CCN2C(=O)/C(=C/c3cc(OC)c(OC)c(OC)c3)SC2=S)s1	.	-	.	-	-
Cc1ccc(N2C(=O)N(CC(=O)Nc3cccc(Cl)c3)C(=O)C2C)cc1 (stereo unspecified)	.	.	.	.	-
COc1cccc(N2CCN(C(=O)c3[nH]c(C)c(C(C)=O)c3C)CC2)c1	-	-	-	-	-
COc1cccc2cc(C(=O)NNC(=O)c3ccc(Br)cc3)c(=O)oc12	-	-	-	-	-
CCOc1ccccc1-c1nc(-c2cc3ccccc3nc2OC)no1	-	54.3	-	-	-
COc1cccc(NC(=O)CSC(N)=O)c1	-	-	-	-	38
CC(=O)[C@@H]1[C@@H]2C(=O)N(C3CCCCC3)C(=O)[C@@H]2C2c3ccccc3C=CN21 (stereo partly specified)	-	-	-	-	.
CCn1c(SCC(=O)C(C)(C)C)nnc1-c1ccccn1	-	-	-	-	-
Cc1ccc(C)n1/N=C1/NC(=O)CS1	-	92	-	73	-
Cn1c(=O)oc2cc(S(=O)(=O)Nc3ccc4c(c3)OCCO4)ccc21	-	75	-	87	-
O=C(Cc1cccs1)Nc1nnc(SCC(=O)NC2CCCCC2)s1	-	-	-	-	-
CC(=O)Nc1ccc(NC(C)=O)s1	-	-	-	-	-
O=C(O)CCCNc1cc(N2CCC3(CC2)OCCO3)c2noc3c2c1C(=O)c1ccccc1-3	-	115.0	-	105.4	.
O=C(CCN1CCN(c2ccc(F)cc2)CC1)Nc1ccccc1F	-	-	-	-	-
Cc1ccc(CNC(=O)CCS(=O)(=O)c2ccc3c(c2)NC(=O)CO3)cc1	.	-	.	-	-
O=C(CN1C(=O)COc2ccc(S(=O)(=O)N3CCOCC3)cc21)NCc1ccccn1	-	-	3.5	-	-
CCOc1ccc(N2CC(C(=O)Nc3cccc(S(=O)(=O)N4CCCC4)c3)CC2=O)cc1 (stereo unspecified)	.	.	.	.	-
Cc1cc(=O)oc2cc(NC(=O)COc3cccc(C(F)(F)F)c3)ccc12	.	.	.	.	-
SMILES	eIF4E 4G PPI	eIF4H inh	PERK inh	PABP polyA inh	PABP1 MLLE inh
O=C1/C(=C/c2ccc(Br)cc2)Oc2cc(O)ccc21	.	-	.	36	-
Cc1cc(C(=O)N/N=C/c2ccc([N+](=O)[O-])o2)c(C)o1	-	-	-	-	-
Cc1cccc(N2CCN(C(=O)NC3CCCCC3)CC2C)c1 (stereo unspecified)	.	-	.	-	-
COc1cc(/C=C2\SC(c3ccc(C)cc3)=NC2=O)cc(OC)c1O	-	-	-	-	-
CN1C(=O)SC(Nc2ccccc2C(=O)O)C1=O (stereo unspecified)	-	-	-	-	38
COC(=O)c1ccc(NC(=S)NC2CCCCC2C)cc1 (stereo unspecified)	-	+	-	117	-
COc1ccc(NC(=O)CSc2nnc(-c3ccccn3)n2N)cc1Cl	-	-	-	-	-
CCOc1ccccc1OCCC(=O)OCC(=O)c1ccc[nH]1	-	59	-	3.8	-
Cc1ccc(NC(=O)c2sc3nc4c(c(-c5ccco5)c3c2N)CCC4)cc1	-	82	-	53	-
CC12CCC(=O)N1C(C(=O)OCC(=O)Nc1sccc1C#N)CS2 (stereo unspecified)	-	64	-	99	-
O=S(=O)(c1cccc2cccc(Cl)c12)N1CCCC1	-	-	-	-	-
NC1=NC(=O)/C(=C/c2cccc(-c3ccc(S(N)(=O)=O)cc3)c2)S1	.	90	.	36	-
Cc1c2ccccc2nc2c(F)c(NCCO)c(F)c(F)c12	-	-	-	-	-
CC1(OC(=O)C2CCCC2)C(=O)C=C2C=C(c3ccsc3)N(CCc3ccccn3)C=C2C1=O (stereo unspecified)	-	-	.	45	-
CCOC(=O)C1=C(O)/C(=C\c2sccc2C)N=C1C	-	77.5	-	+	-
CCOC(=O)c1sc(=S)n(C)c1NC(=O)c1ccc(C(C)(C)C)cc1	-	-	-	-	-
O=C1C=C(NNC(=O)c2cccnc2)CC(c2ccco2)C1 (stereo unspecified)	-	?	-	-	45
COc1cc2ccccc2cc1C(=O)Nc1ccc2oc(=O)ccc2c1	.	-	.	-	-
CC(C)SCC(=O)Nc1ncc2c(n1)-c1ccccc1CC2	-	76	-	-	-
CC(C)c1ccc(NC(=O)CCCN2C(=O)NC(C)(C)C2=O)cc1	.	.	.	.	-
O=C(Cc1ccc(S(=O)(=O)N2CCOCC2)s1)Nc1nc2c(s1)CCCC2	-	59.5	-	41.7	-
NS(=O)(=O)c1cc(C(=O)NC2CCSc3ccccc32)ccc1Cl (stereo unspecified)	.	106.0	.	90.0	-
O=C(COC(=O)/C=C/c1ccco1)Nc1ccccc1	-	-	-	-	-
COCCCN1CN(S(=O)(=O)c2ccc(Cl)cc2)c2nc3ccccc3nc21	-	50.1	-	53.4	-
COC(=O)c1ccc(Oc2nc(NC(C)C)nc(N(C)C)n2)cc1	-	-	-	-	-
SMILES	eIF4E 4G PPI	eIF4H inh	PERK inh	PABP polyA inh	PABP1 MLLE inh
O=C(O)c1ccc(N/N=C/c2ccc(-c3cc(Cl)ccc3Cl)o2)cc1	-	-	-	-	-
O=C(NC1(O)C(=O)c2ccccc2C1=O)c1ccccc1	-	-	-	-	-
Fc1ccc(-c2ccnc(=S)[nH]2)cc1	-	-	-	-	39.0
O=c1cc(/C=C/c2cccs2)[nH]c2ccccc12	-	-	-	-	-
COC(=O)CCCC1=CC2=C(c3ccccc3)C(=O)C(C)(OC(=O)C3CCCC3)C(=O)C2=CN1CCCCO (stereo unspecified)	-	-	.	-	-
COc1ccc(C(=O)Nn2c(C3CCC3)nc3ccccc3c2=O)c(OC)c1	-	-	-	-	-
COC(=O)c1ccccc1NC(=O)CCS(=O)(=O)c1ccc(Br)s1	-	-	-	-	-
CCOC(=O)c1cnc(SCC(=O)N2CCN(C(=O)c3ccco3)CC2)nc1N	-	-	-	-	-
COC(=O)/C=C1\SC(=NC(=O)c2ccc(C)cc2)NC1=O	-	-	-	-	40.1
CCc1nc(SCc2ccccn2)[nH]c(=O)c1C	-	-	-	-	-
C=CCn1c(SCC(=O)N2CCCC2)nc2c([nH]c3ccccc32)c1=O	.	-	.	-	-
CC(NC(=O)c1ccccc1F)c1nnc(SCC(=O)NC2=NCCS2)n1C (stereo unspecified)	.	90	.	75	-
CC(=Nc1ccccc1)C1=C(O)CSC1=O	-	34.2	-	51.5	-
O=C(c1ccc([N+](=O)[O-])cc1Cl)N1CCN(Cc2ccccc2)CC1	.	.	.	.	-
